High-throughput results (PubChem BioAssay)
In the library only some 2.4% were active in any assay of this set; here they are far more common.
Pol kappa inh: DNA polymerase kappa (human) inhibition; Q9UBT6; purified Pol kappa, fluorescent DNA synthesis assay, 10 min; Potency, µM (series often up to 107 µM), most hits filed as inhibitors; 400,000 tested, 0.53% active; AID 588579
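First, compounds were pin-transferred onto 10 nM Pol kappa. After 15 min at room temperature, substrate was added to 50 nM final. Fluorescence was then measured kinetically at 0 and 10 min.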
WRN helicase inh: inhibitors of human WRN helicase; Q14191; WRN helicase unwinding, fluorescent forked duplex, kinetic; Potency, µM (highest dose often 114 µM), actives largely listed as inhibitors; 360,000 tested, 0.46% active; further: nearly all actives have a fitted effect of over 55% in size
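Kinetic red-fluorescence monitoring (525/598 nm) tracks WRN helicase activity after 100 nM fluorophore-quencher forked duplex and 2 mM ATP are added to 20 nM enzyme pretreated 15 min at room temperature with compound.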
Pol beta inh: inhibitors of human DNA polymerase beta; P06746; AID 485314; Pol beta primer extension/strand displacement, fluorescence kinetic; 340,000 tested, 1.3% active; Potency, µM (titrated, usually from 114 µM), usual class: inhibitors
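Kinetic readout of DNA synthesis with strand displacement by Pol beta. Compound and 10 nM enzyme sit 15 min at room temperature; 50 nM substrate starts the reaction, read immediately and at 10 min.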
FEN1 inhibitor: inhibitors of human flap endonuclease 1; Recombinant FEN1 flap cleavage, fluorescence, 15 min; Potency, µM (series often up to 114 µM), usual class: inhibitors; 390,000 tested, 0.35% active; further: nearly all actives have a fitted effect of over 65% in size
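Potency values derive from four-parameter Hill fits of normalized qHTS data. The reaction used 10 nM FEN1 preincubated 15 min at room temperature with compound, then 50 nM DNA substrate, read at 0 and 15 min.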
POLH inh: blocks human DNA polymerase eta activity | recombinant Pol eta, fluorescent DNA replication assay | Potency, µM (series often up to 114 µM), usual class: inhibitors | 390,000 tested, 1.2% active | AID 588591
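Pol eta at 10 nM preincubated with compounds 15 min at room temperature; reaction started with fluorescent substrate (50 nM final) and read kinetically at 0 and 10 min.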
POLI inh: DNA polymerase iota (human) inhibition; Q9UNA4; Pol iota fluorescent replication assay, 10 min; Potency, µM (highest dose often 115 µM), usual class: inhibitors; 390,000 tested, 1% active
Target sequence (Q9UNA4 whole entry, looked up): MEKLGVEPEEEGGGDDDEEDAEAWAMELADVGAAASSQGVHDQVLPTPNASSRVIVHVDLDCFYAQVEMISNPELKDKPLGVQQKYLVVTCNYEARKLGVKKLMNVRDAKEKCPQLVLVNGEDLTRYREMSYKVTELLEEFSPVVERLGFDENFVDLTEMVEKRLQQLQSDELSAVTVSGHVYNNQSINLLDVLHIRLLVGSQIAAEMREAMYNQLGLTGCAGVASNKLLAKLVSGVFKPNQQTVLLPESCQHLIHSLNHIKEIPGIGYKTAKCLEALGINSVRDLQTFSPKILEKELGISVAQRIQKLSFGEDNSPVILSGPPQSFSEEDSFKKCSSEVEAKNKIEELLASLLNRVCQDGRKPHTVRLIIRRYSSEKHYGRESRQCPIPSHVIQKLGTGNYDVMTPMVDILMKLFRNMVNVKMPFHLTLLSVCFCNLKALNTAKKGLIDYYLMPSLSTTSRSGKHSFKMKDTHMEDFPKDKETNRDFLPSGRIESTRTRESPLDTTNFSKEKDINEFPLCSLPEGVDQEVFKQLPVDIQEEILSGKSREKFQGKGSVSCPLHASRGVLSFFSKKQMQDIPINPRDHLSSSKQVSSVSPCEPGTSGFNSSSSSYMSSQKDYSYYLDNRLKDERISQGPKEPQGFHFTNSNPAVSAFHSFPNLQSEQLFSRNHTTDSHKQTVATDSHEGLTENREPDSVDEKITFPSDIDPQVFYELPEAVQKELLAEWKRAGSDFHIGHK
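Pol iota at 10 nM preincubated 15 min with compounds at room temperature; reaction started with fluorescent substrate, 50 nM final. Fluorescence read kinetically at 0 and 10 min; buffer-only wells as negative control.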
A number is an active result; - = inactive; ? = inconclusive; . = no result shown; [ ] = dose if it differs, or a comment. The call rests on the fitted dose curve; in most records, active means well fitted curve in the direction sought with a large enough effect; inconclusive means small, poorly fitted or top-dose-only effect, or another doubt; inactive means no such curve, though single readings can be large; an effect the other way counts as inactive or inconclusive.

SMILES | Pol kappa inh | WRN helicase inh | Pol beta inh | FEN1 inhibitor | POLH inh | POLI inh
COC/C=C/C1=CC2=CC(=O)C(C)(OC(=O)c3cnc4ccccc4n3)C(=O)C2=CN1Cc1ccccc1 (configuration not stated) | - | - | 10µM | - | 28.2µM | ?
CN(Cc1ccccc1)C(=O)COC(=O)/C=C/c1ccco1 | ? | - | 14µM | - | ? | ?
Cc1o[nH]c(=O)c1CCC(N)C(=O)O (configuration not stated) | -[19.4 µM] | . | . | . | . | .
O=C(NCc1ccccc1)c1ccc(CS(=O)(=O)Cc2ccccc2F)o1 | - | - | - | - | - | -
O=C(N/N=C/c1ccc([N+](=O)[O-])o1)c1sc2ccccc2c1Cl | 50.1µM | - | ? | 39.8µM | ? | 20µM
O=C(O)c1cc(N/N=C/c2ccc3c(c2)OCO3)ccc1Cl | - | - | - | - | - | -
CCCCc1ccc(CC(=O)NO)cc1 | - | . | . | - | . | -
Cc1c(C(=O)NCc2cccc(Br)c2)oc2ccc3c(c12)C(=O)CC(C)(C)O3 | ? | . | - | 89µM | . | 79µM
Nc1cccc2c(=O)c3ccccc3[nH]c12 | - | - | 45µM | - | - | -
CN=c1scc(-c2ccc([N+](=O)[O-])cc2)n1/N=C/c1ccco1 | - | - | - | - | - | -
COc1ccc(-c2cc(-c3ccco3)[nH]c(=O)c2C#N)cc1OC | 79µM | - | ? | ? | 56µM | 10µM
CCCOc1ccc(C2C(C(=O)c3ccc(C)o3)=C(O)C(=O)N2Cc2ccco2)cc1 (configuration not stated) | - | - | 40µM | - | - | ?
CC(=O)N=C1SC2CS(=O)(=O)CC2N1c1ccc(-c2nc3ccc(C)cc3s2)cc1 (configuration not stated) | . | . | - | . | . | .
O=C(COC(=O)C12CC3CC(CC(Br)(C3)C1)C2)NCc1ccco1 | - | . | . | - | . | -
Cc1ccc(NC(=O)Cn2c(=O)oc3ccccc32)cc1 | - | - | - | - | - | -
COc1ccc2c(c1)OC(C)(C)C(c1ccccc1)C2c1ccc(OCCN2CCCC2)cc1 (configuration not stated) | -[19.4 µM] | . | . | . | . | .
Cc1cccc(N=C2NC(=O)/C(=C/c3cccn3C)S2)c1C | - | - | - | - | - | ?
COc1cc(-c2noc(C)c2C#CCCN2C(=O)c3ccccc3C2=O)cc(OC)c1OC | - | . | . | - | . | -
O=C(NN1C(=O)/C(=C/c2cccs2)SC1=S)c1cccnc1 | - | - | - | - | - | -
O=C1CSC(=S)N1N1C(=O)c2cccc([N+](=O)[O-])c2C1=O | . | . | 3.2µM | . | . | .
CC(C)(C)OC(=O)NC(Cc1ccccc1)C(=O)NC1COC2CC(n3ccc(=O)[nH]c3=O)OC12 (configuration not stated) | - | . | . | - | . | -
CCCCn1c(NC(=O)c2ccccc2Cl)c(C#N)c2nc3ccccc3nc21 | - | - | - | ? | 20µM | 3.5µM
CC(=O)NC1=NC(=O)/C(=C/c2cn(C(C)=O)nc2-c2ccccc2)S1 | - | -[11.6 µM] | - | ? | ? | 22µM
CSCC[C@H](NC(=O)[C@H](CC(C)C)NC(=O)CNC(=O)[C@H](Cc1ccc(O)cc1)NC(=O)[C@H](Cc1ccccc1)NC(=O)[C@H](CCC(N)=O)NC(=O)[C@H](CCC(N)=O)NC(=O)[C@@H]1CCCN1C(=O)[C@H](CCCCN)NC(=O)[C@@H]1CCCN1C(=O)[C@@H](N)CCCN=C(N)N)C(N)=O | - | . | . | . | . | .
CCOc1cc(C(c2c(C)[nH][nH]c2=O)c2c(C)[nH][nH]c2=O)cc(Cl)c1O | - | - | - | - | - | 25µM
SMILES | Pol kappa inh | WRN helicase inh | Pol beta inh | FEN1 inhibitor | POLH inh | POLI inh
CN1C(=O)S/C(=C/c2cccn2-c2cccc(C(=O)O)c2)C1=O | - | -[11.6 µM] | ? | - | 50µM | ?
COCCCNC(=O)CSc1nc2nc(C)c(Cc3ccccc3Cl)c(C)n2n1 | - | . | - | - | - | -
COc1ccc(C2C3C=CCC(c4cccc(/C=C/c5ccccc5)c4)C3C(=O)N2Cc2ccccc2)cc1Cl (configuration not stated) | - | . | . | - | . | -
CC(=O)c1ccccc1NS(=O)(=O)c1cccc2nonc12 | - | - | - | - | - | -
O=C1NC(=S)SC1=Cc1cc(Br)ccc1O | - | ? | . | ? | 50µM | ?
C[C@H](NC(c1cccc2nc(O)c(O)nc12)P(=O)(O)O)c1ccc(Br)cc1 (some centres not stated) | - | . | . | . | . | .
COc1ccccc1NS(=O)(=O)c1ccc(C(=O)OCC(=O)NCc2ccco2)cc1 | - | - | 15.8µM | - | ? | ?
O=[N+]([O-])c1ccc(-c2ccc(/C=N/c3c(-c4ccco4)nc4ccccn34)o2)c(Cl)c1 | . | . | - | . | . | .
COC(=O)c1ccc(N)cc1O | - | - | - | - | - | -
CCC1CCCCN1C(=O)CSc1nc2ncccc2[nH]1 (configuration not stated) | 25.1µM | -[11.6 µM] | - | ? | - | ?
COc1ccc2c(c1)c(=O)oc1cc(O)ccc12 | - | - | - | - | - | -
COCCn1c(SC(C)C(=O)NCC2CCCO2)nc2scc(-c3ccc(F)cc3)c2c1=O (configuration not stated) | - | - | . | - | - | -
Cc1cccc(N2CCN(S(=O)(=O)c3ccc4[nH]c(=O)ccc4c3)CC2)c1C | - | - | - | - | - | ?
Cc1ccc(/C=C/C(=O)Nc2nnc(SCc3ccc(C#N)cc3)s2)o1 | ? | ? | - | - | ? | 40µM
CC1(C)C(=O)Nc2ccccc2N1C(=O)COC(=O)c1cccnc1 | - | -[11.6 µM] | . | - | ? | 28µM
CCNc1cc(N2CCN(C3CCCCC3)CC2)c2noc3c2c1C(=O)c1ccccc1-3 | - | . | - | - | - | -
O=C(N/N=C/C=C/c1ccco1)c1cccnc1 | - | - | - | - | ? | 31.6µM
C=C1c2cccc(O)c2C(O)=C2C(=O)[C@]3(O)C(O)=C(C(N)=O)C(=O)C(N(C)C)C3C(O)C12 (some centres not stated) | 4µM | . | . | . | . | .
COC(=O)c1ccc(=O)c2nc3/c(=C/O)c(O)cc(=O)c3[nH]c12 | 14µM | ? | ? | 40µM | 28µM | ?
CCOc1cc(/C=C2\SC(=S)N(NS(=O)(=O)c3ccc(C)cc3)C2=O)ccc1O | ? | 50µM | . | - | ? | ?
O=C(COc1ccccc1C(=O)Nc1ccccc1)Nc1ccc2ccccc2c1 | - | . | . | - | . | ?
Cc1nn(CC(=O)NCCc2ccco2)c(=O)c2nn(-c3ccccc3)c(C)c12 | - | -[11.6 µM] | 89.1µM | - | 31.6µM | 22.4µM
